Assay outcomes (PubChem)
Shown are actives, neighbours in structure and some others; about 4.3% of the full set was active somewhere.
Giardia kill: Small Molecules that selectively kill Giardia lamblia: qHTS | Giardia lamblia trophozoite viability | activity change, % at 7.66 µM, hits read low | 340,000 compounds, 0.15% hits | AID 540267, 2011; in the data active = activity change below about -80%; inconclusive = between about -30% and that limit;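 also: parasites exposed to compound for two days anaerobically before the ATP read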
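Media and compound were dispensed first, then trophozoites at 100 cells/well; plates sat 48 hrs at 37 deg C without oxygen before ATP luminescence reagent was added and read after 15-30 min at room temperature.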
MCF10A rerep: A quantitative high throughput screen for small molecules that induce DNA re-replication in MCF 10a normal breast cells; 350,000 compounds, 2.9% hits; Potency, µM (doses to about 46.1 µM), actives largely listed as activators; MCF 10A DNA re-replication, Hoechst nuclear intensity, 48 h; also: nearly all actives have a fitted effect of over 50% in size
SW480 rereplic: A quantitative high throughput screen for small molecules that induce DNA re-replication in SW480 colon adenocarcinoma cells; Potency, µM (series often up to 46.1 µM), most hits filed as activators; 340,000 compounds, 1.8% hits; SW480 DNA re-replication, Hoechst DNA content imaging, 48 h; also: nearly all actives have a fitted effect of over 55% in size
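Readout is total intensity of Hoechst-stained nuclei, excited at 405 nm and collected at 500-530 nm. Compound treatment lasted 48 hr at 37 C in 5% CO2 before staining.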
uPA surface inh: qHTS for Inhibitors of Cell Surface uPA Generation; AID 540303, 2011; 330,000 compounds, 0.31% hits; cell surface uPA generation assay, qHTS; Potency, µM (highest dose often 38.3 µM), actives largely listed as inhibitors; active = well fitted inhibition curve with a large enough effect; inconclusive = small, poorly fitted or top-dose-only effect; inactive = no such curve, though single readings can be large or run the other way; tested in mouse RAW 264.7 cells; also: nearly all actives have a fitted effect of over 55% in size
Each line names hits and unclear results; the compound was inactive in the other large screens. Unless noted, calls follow the shape of the dose curve; as a rule, active = well fitted activation curve with a large enough effect; inconclusive = small, poorly fitted or top-dose-only effect; inactive = no such curve, though single readings can be large or run the other way.

CCOC(=O)C1=C(O)/C(=C/c2ccc(-c3ccccc3C(=O)O)o2)SC1=Nc1ccc(C)cc1	MCF10A rerep 13µM, SW480 rereplic inconclusive, uPA surface inh inconclusive
Cc1ccc(-c2nc(N)sc2-c2ccccc2)cc1C	MCF10A rerep 8.2µM
O=C(NCCCCNC(=O)C1CCCC1)C1CCCC1	none
CCOc1cc(C(=O)OC(C)C(=O)Nc2ncc(Cl)cc2Cl)ccc1OCC(=O)N1CCOCC1 (centres undefined)	MCF10A rerep inconclusive, uPA surface inh 8.9µM
Cn1c(C(=O)NCCCN2CCN(c3ccccc3F)CC2)cc2c(=O)[nH]c3ccccc3c21	MCF10A rerep 23µM
CCOC(=O)C(=Cc1ccc(Br)cc1)C(=O)OCC	MCF10A rerep 1.6µM, SW480 rereplic 7.3µM
COc1ccc(C(=O)NC(CCSC)C(=O)NC2CC2)cc1 (centres undefined)	none
O=C(CNC(=O)c1cccs1)N/N=C/c1cccc(Cl)c1	none
Cc1ccc(S(=O)(=O)/N=C2\C=C(NS(=O)(=O)c3ccccc3)C(=O)c3ccccc32)cc1	MCF10A rerep inconclusive
CCOc1cc(/C=C2\SC(=O)N(c3ccc(O)cc3)C2=O)ccc1O	none
Cc1cc(C(F)(F)F)c(C#N)c(SCC(=O)Nc2nc3cc(Br)ccc3s2)n1	MCF10A rerep 13µM, SW480 rereplic inconclusive
CN(C)CCOC(=O)c1ccc2[nH]c3c(c2c1)CSCC3	SW480 rereplic 7.3µM
COc1cccc(N2C(=O)Nc3ccc(Br)cc3C2(O)C(=O)NCCCOC(C)C)c1 (centres undefined)	none
COc1ccccc1-n1c(N)c(C(=O)NCC2CCCO2)c2nc3ccccc3nc21 (centres undefined)	MCF10A rerep inconclusive, SW480 rereplic 11.2µM
Cc1cc(NC(=O)C2CCN(S(=O)(=O)c3c(C)noc3C)CC2)ccc1Br	MCF10A rerep 20.6µM, SW480 rereplic inconclusive
COc1ccccc1N1CCN(C(=O)c2cccc(S(=O)(=O)N3c4ccccc4CC3C)c2)CC1 (centres undefined)	MCF10A rerep inconclusive
O=C(Cc1ccc(NC(=O)C2CCCN(C(=O)C3CCC3)C2)cc1)Nc1ccc(C(=O)N2CCOCC2)cc1 (centres undefined)	SW480 rereplic inconclusive
Cc1cc(/C=N/NC(=O)c2cccc(F)c2)c(C)n1-c1ccccc1	MCF10A rerep 18.4µM, uPA surface inh inconclusive
O=C(NNc1ccccc1F)c1cccs1	none (no result: MCF10A rerep, SW480 rereplic, uPA surface inh)
COc1ccc(C(=O)C[n+]2cccc(C)c2C)cc1[N+](=O)[O-]	none
CCCCCCCCCCCCCCCCCC(=O)OCC(O)CO (centres undefined)	none (no result: Giardia kill, uPA surface inh)
CCCCOCCCNC(=O)C1CCCCC1	MCF10A rerep 11.6µM, SW480 rereplic inconclusive
Cc1ccc(CSc2nc3ccncc3[nH]2)cc1	Giardia kill -90
CC(C)(C)C1=CC(=O)C(=O)C(C(C)(C)C)=C1	MCF10A rerep inconclusive, SW480 rereplic 18µM
Cc1ccc(NS(=O)(=O)c2ccc3[nH]c4c(c3c2)CCCCCC4)cc1C	none (no result: MCF10A rerep, SW480 rereplic, uPA surface inh)
O=C1CC(c2cccs2)c2cc3c(cc2N1)OCCO3 (centres undefined)	MCF10A rerep 18.4µM
O=C(/C=C\Nc1ccc2c(c1)OCO2)c1ccc2c(c1)OCO2	MCF10A rerep 21µM
Nn1c(SCC(=O)NCCc2ccc(F)cc2)nnc1C1CCCCC1	none
CCCC(=O)Nc1c(-c2ccccc2Cl)c(=O)c2ccccc2n1C	none
C/C1=C2N=C(/C=C3N=C(/C(C)=C4\[N-]C(C)(C5N=C1C(C)(CCC(=O)NCC(C)OP(=O)([O-])O[C@H]1C(O)C(n6cnc7cc(C)c(C)cc76)O[C@@H]1CO)C5CC(N)=O)C(C)(CC(N)=O)C4CCC(N)=O)C(C)(CC(N)=O)C\3CCC(N)=O)C(C)(C)C/2CCC(N)=O.[CH2-]C1OC(n2cnc3c(N)ncnc32)C(O)C1O.[Co] (some centres undefined)	none (no result: Giardia kill, SW480 rereplic, uPA surface inh)
Cc1nc(Cc2nnc(SCC(=O)N3CCN(c4ccc(O)cc4)CC3)o2)cs1	SW480 rereplic 2.1µM, uPA surface inh inconclusive
Cc1ccc(S(=O)(=O)N(C)c2ccc3sc(C)nc3c2)cc1	MCF10A rerep 9.2µM, SW480 rereplic inconclusive, uPA surface inh inconclusive
CC(=O)N1N=C(c2ccco2)CC1c1cccs1 (centres undefined)	none
Cc1ccc(C(=O)N/N=C/c2ccc([N+](=O)[O-])s2)cc1	Giardia kill -93, SW480 rereplic inconclusive
O=C(Nc1nc2c(F)cccc2s1)C1CC1	none
O=C(O)c1cc(N/N=C/C=C/c2ccccc2)ccc1Cl	MCF10A rerep 21µM
O=c1[nH]c(/C(Cl)=C/c2c(F)cccc2Cl)nc2cc(Cl)ccc12	MCF10A rerep inconclusive
O=C(NC1CCCCC1)c1ccc([N+](=O)[O-])o1	Giardia kill -95.2, MCF10A rerep 16.4µM, SW480 rereplic inconclusive (no result: uPA surface inh)
C[C@H](CO)N1C[C@H](C)[C@@H](CN(C)C(=O)Nc2ccc3c(c2)OCO3)Oc2ccc(NS(=O)(=O)c3ccccc3)cc2C1=O	none
